Measured values published in PubChem BioAssay AID1159580 (chemical genetic matrix, 2015).
Several values for one entry are separate records, joined by “and”; a condition that tells them apart may be missing. Equal entries are not always repeated. Out of some 5,500 compounds screened, about 2,000 (36%) were called active. Another 18% or so got no clear call; they are omitted. No stated cut-off is given here; in the data, active means normalized growth mostly below about 0.91 (no sharp cut-off); inconclusive means no clear call, values can overlap the other calls; inactive means mostly above about 0.92. This is one part of the list.

Experiment: chemical genetic growth profiling, strain panel (AID 1159580);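 further: tested at 20 µM; growth read once vehicle control cultures reached saturation at 30 °C; 1 = growth at the plate median or of vehicle wells; lower values mean less growth of the strain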
Settings: S. cerevisiae deletion strains, growth OD

Measured: normalized growth

NS(=O)(=O)c1cc2c(cc1Cl)NC(C(Cl)Cl)NS2(=O)=O (configuration not stated)
inactive: locus YAL021C, strain ccr4, hits give low values 0.977 | locus YAL026C, strain drs2, hits give low values 0.968 | locus YAL030W, strain snc1, hits give low values 0.978 | locus YBL061C, strain skt5, hits give low values 0.985 | locus YBR009C, strain hhf1, hits give low values 0.919 | locus YBR021W, strain FUR4, hits give low values 1.01 | locus YBR023C, strain chs3, hits give low values 0.978 | locus YBR171W, strain sec66, hits give low values 0.972 | locus YBR229C, strain ROT2, hits give low values 1.01 | locus YBR231C, strain swc5, hits give low values 0.979 | locus YBR279W, strain paf1, hits give low values 0.984 | locus YCL011C, strain gbp2, hits give low values 0.96 | locus YCL016C, strain dcc1, hits give low values 0.967 | locus YCL029C, strain bik1, hits give low values 1.02 | locus YCL069W, strain vba3, hits give low values 0.988 | locus YCR088W, strain abp1, hits give low values 0.96 | locus YDL005C, strain med2, hits give low values 0.974 | locus YDL035C, strain GPR1, hits give low values 0.991 | locus YDL040C, strain nat1, hits give low values 0.986 | locus YDL074C, strain BRE1, hits give low values 1.01 | locus YDL101C, strain DUN1, hits give low values 1 | locus YDL134C, strain PPH21, hits give low values 1.02 | locus YDL185W, strain tfp1, hits give low values 1.02 | locus YDL192W, strain arf1, hits give low values 1.02 | locus YDR001C, strain nth1, hits give low values 0.957 | locus YDR069C, strain doa4, hits give low values 0.989 | locus YDR101C, strain arx1, hits give low values 1.01 | locus YDR137W, strain rgp1, hits give low values 0.97 | locus YDR150W, strain NUM1, hits give low values 1.01 | locus YDR159W, strain sac3, hits give low values 0.918 | locus YDR162C, strain NBP2, hits give low values 1.01 | locus YDR195W, strain ref2 0.992 | locus YDR297W, strain sur2, hits give low values 0.984 | locus YDR318W, strain mcm21, hits give low values 1.02 | locus YDR334W, strain swr1, hits give low values 0.979 | locus YDR335W, strain msn5, hits give low values 0.963 | locus YDR388W, hits give low values 1.02 | locus YDR392W, strain spt3, hits give low values 0.917 | locus YDR502C, strain sam2, hits give low values 1.01 | locus YEL003W, strain gim4, hits give low values 0.976 | locus YEL037C, strain rad23, hits give low values 0.98 | locus YEL061C, strain CIN8 (second series), hits give low values 0.971 | locus YEL061C, strain CIN8, hits give low values 1.01 | locus YER015W, strain faa2, hits give low values 0.977 | locus YER016W, strain bim1, hits give low values 0.926 | locus YER110C, hits give low values 1.02 | locus YER111C, strain swi4, hits give low values 0.982 | locus YER155C, strain BEM2 (second series), hits give low values 1.03 | locus YER155C, strain BEM2, hits give low values 1.01 | locus YER167W, strain BCK2, hits give low values 1.01 | locus YFR010W, strain ubp6, hits give low values 0.984 | locus YGL078C, strain dbp3, hits give low values 1.01 | locus YGL086W, strain mad1, hits give low values 1.01 | locus YGL167C, strain pmr1, hits give low values 0.963 | locus YGL173C, strain kem1, hits give low values 0.998 | locus YGL227W, strain vid30, hits give low values 0.98 | locus YGL240W, strain doc1, hits give low values 0.99 | locus YGL248W, strain PDE1, hits give low values 0.997 | locus YGL253W, strain hxk2, hits give low values 0.976 | locus YGR135W, strain pre9, hits give low values 1.01 | locus YGR252W, strain gcn5, hits give low values 0.991 | locus YHR013C, strain ard1, hits give low values 0.914 | locus YHR027C, strain rpn1, hits give low values 0.975 | locus YHR030C, strain SLT2, hits give low values 1.01 and 0.993 | locus YHR079C, strain IRE1 (second series), hits give low values 1.01 | locus YHR079C, strain IRE1, hits give low values 0.989 | locus YHR094C, strain hxt1, hits give low values 1.01 | locus YHR129C, strain ARP1, hits give low values 0.993 | locus YHR142W, strain chs7, hits give low values 0.981 | locus YHR200W, strain rpn10, hits give low values 1.01 | locus YIL066C, strain RNR3, hits give low values 1.02 | locus YIL073C, strain SPO22, hits give low values 1.06 | locus YIL125W, strain kgd1, hits give low values 1.01 | locus YIR030C, strain dcg1, hits give low values 1.02 | locus YJL092W, strain hpr5, hits give low values 0.987 | locus YJL095W, strain BCK1 (second series), hits give low values 0.973 | locus YJL095W, strain BCK1, hits give low values 0.991 and 0.983 | locus YJL115W, strain asf1, hits give low values 0.963 | locus YJL129C, strain trk1, hits give low values 0.968 | locus YJL134W, strain LCB3, hits give low values 1.01 | locus YJL154C, strain vps35, hits give low values 0.978 | locus YJL164C, strain tpk1, hits give low values 0.94 | locus YJL166W, strain qcr8, hits give low values 0.993 | locus YJL168C, strain set2, hits give low values 1.01 | locus YJL187C, strain SWE1 (second series), hits give low values 1.01 | locus YJR043C, strain POL32, hits give low values 1 | locus YJR066W, strain TOR1, hits give low values 0.931
